Values joined by “and” are separate entries in the source; they are usually repeats but may differ in a detail not shown here. Identical values can stand only once. Records with an inconclusive call do not appear. Unmarked numbers belong to inactive results. Active and inactive are the calls of the source. Calls follow the shape of the dose curve; as a rule, active = well fitted cell-killing curve with a large enough effect; inconclusive = small, poorly fitted or top-dose-only effect; inactive = flat fitted curve, though single readings scatter.
% is scaled to controls: 0 for no effect and ±100 for the full control effect.

This assay is described as follows: Cellular viability qHTS for adrenocortical cancer (ACC) cell line SW-13 (AID 1963989). Also: nearly all actives have a fitted effect of over 65% in size.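 As to activity (max response): cells grown in serum-free medium with ITS supplement.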 As to conditions: SW-13 ACC cells viability, CellTiter-Glo, 48 h; activity (max response): active compounds read low. The source says:
PI: Naris Nilubol, MD Surgical Oncology Program, National Cancer Institute (NCI) National Institute of Health (NIH), Bethesda, Maryland Adrenocortical cancer (ACC) is a rare malignancy with poor survival outcomes and few treatment options. Currently, mitotane is the only FDA-approved therapy for ACC. Although adjuvant radiation therapy is rarely utilized, it has the potential to improve survival in select cases. Through a quantitative high-throughput drug screen (qHTS), we identified auranofin (AF), a thioredoxin reductase (TXNRD) inhibitor, as a promising candidate drug. This study aims to evaluate whether AF can enhance the efficacy of radiation therapy in the treatment of ACC. Two human ACC cell lines, SW-13 and NCI-H295R, were screened using the National Center for Advancing Translational Sciences (NCATS) Pharmaceutical Collection (NPC) and the Mechanism Interrogation PlatE (MIPE) library (~4,991 compounds). CellTiter-Glo (Cat # G7570, Promega, Madison, WI) was utilized to measure cell viability. Described herein are the results of the corresponding viability assay.
PROTOCOL TABLE (as described by Inglese J, Shamu CE and Guy RK. 2007) SEQUENCE No. (e.g., 1, 2, 3, etc.); […] (e.g., Cells, Incubation, Reagent, etc.); VALUE; DESCRIPTION. 1; Cells; 5 uL; white, solid-bottom, 1536-well tissue-culture treated plates. 2; Time; overnight culture at 37C with 5% CO2. 3; Compounds and control; 23 nL; Kalypsis pin tool (Wako USA) equipped with a 1536-well pin head to transfer to the assay plates. 4; Time; 48 hours; 37C with 5% CO2. 5; Reagent; 4 uL; CellTiter-Glo luminescent substrate mix. 6; Time; 20 min at room temperature. 7; Detection; Luminescence; ViewLux plate reader NOTES (numbers refer to Sequence numbers above) 1. SW13 cells were harvested from a T175 flask and resuspended in ITS-supplemented DMEM serum-free medium at a concentration of 300 000 cells/mL. Then 5 uL of resuspended cells were dispensed into each well of white, solid-bottom, 1536-well tissue-culture-treated plates using a multidrop combi dispenser. The plates were covered with stainless steel gasket lids. 2-3. The plates were cultured overnight at 37C with 5% CO2. Twenty-three nL of compounds (eight selected concentrations from the NPC / MIPE) or positive control (10 mM stock of bortezomib) in DMSO was transferred to each well of the assay plate using a pin tool (Kalypsys, San Diego, CA, USA). The final concentration of the compounds in the 5 uL assay volume ranged from 0.5 nM to 46 uM. 4-6. After 48 hours of incubation at 37C and 5% CO2, 4 uL of CellTilter-Glo luminescent substrate mix (Promega, Madison, WI, USA) was added to each well. Then the plates were incubated for 20 minutes at room temperature. 7. After incubation, luminescence was measured using a ViewLux plate reader (PerkinElmer, Waltham, MA, USA) with a clear filter was used to measure the number of metabolically competent cells. To determine compound activity in the qHTS assay, the titration-response data for each sample was plotted and modeled by a four-parameter logistic fit yielding IC50 and efficacy (maximal response) values. […] REFERENCES: Inglese J, Shamu CE and Guy RK, Reporting data from high throughput screening of small molecule libraries, Nature Chemical Biology, 2007, 3(8): 438-441. doi.org/10.1038/nchembio0807-438.
Turning to `CCCCCOC(=O)Nc1nc(=O)n([C@@H]2O[C@H](C)[C@@H](O)[C@H]2O)cc1F`, the activity (max response) was 14.3% and 14.2%.

Consider `Cc1cc(NC(=O)C2=C(O)c3ccccc3S(=O)(=O)N2C)no1`, for which the activity (max response) was -0.835%.

Regarding `CCN(CC)CCOC(=O)C(Cc1cccc2ccccc12)CC1CCCO1` (stereo not given), the activity (max response) was -10.7%.

As to `C[C@H]1NCc2cc(-c3ccc4c(=O)c(C(=O)O)cn(C5CC5)c4c3OC(F)F)ccc21`, the activity (max response) was -8.27%.

Regarding `Cc1cc(O)c2c(c1)C(=O)c1cc(O)cc(O)c1C2=O`, the activity (max response) is -8.42%.

In the case of `CCOC(=O)C(C#N)=C(c1ccccc1)c1ccccc1`, the activity (max response) was -5.89%.

Consider `C[N+](C)(C)CCCCCC[N+](C)(C)C`, for which the activity (max response) is 10.1%.

Regarding `Cc1cc(C)c2c(c1)[C@@H](N(Cc1cc(C(F)(F)F)cc(C(F)(F)F)c1)c1nnn(C)n1)CCCN2CC1CCC(C(=O)O)CC1` (stereo not given in full), the activity (max response) was -23.9%.

In the case of `CC(COc1ccccc1)NC(C)C(O)c1ccc(O)cc1` (stereo not given), the activity (max response) was 3.43%.

`COc1cc(OC)cc(OC)c1`: the activity (max response) was 5.62%.

Take `COC(c1ccccc1)(c1ccccc1)[C@H](Oc1nc(C)cc(C)n1)C(=O)O`: the activity (max response) was 2.42% and -1.06%.

`Nc1c2ccccc2nc2ccccc12`: the Potency is 7.31 µM (active).

With `Cc1nn(C)c(COc2ccc(N3CCN(S(=O)(=O)N(C)C)CC3)cc2)c1-c1cccc2c(CCCOc3cccc4ccccc34)c(C(=O)O)n(CCN3CCOCC3)c12`, the activity (max response) is -16.3%.

As for `NNCCc1ccccc1`, the activity (max response) was -8.17%.

Regarding `Cc1ccc(S(=O)(=O)Nc2cc(-c3ccc(C#N)s3)ccc2C)cc1`, the Potency is 0.0447 µM (active).

Regarding `CCn1ccc(NS(=O)(=O)c2ccc(N)cc2)nc1=O`, the activity (max response) is 11.1%.

Take `CCS(=O)(=O)Nc1ccc(Oc2ccc(F)cc2F)c(-c2cn(C)c(=O)c3[nH]ccc23)c1`: the Potency was 2 µM (active).

Regarding `CN1CCN(N)CC1`, the activity (max response) is -3.26%.

For `Cc1ccc(-c2nn(C(C)(C)CNC(=O)c3ccncc3)c3ncnc(N)c23)cc1`, the Potency was 8.91 µM (active).

On to `C[C@H](CCC(=O)O)[C@H]1CCC2C3C[C@H](O)[C@@H]4C[C@H](O)CC[C@]4(C)C3CC[C@@]21C` (stereo not given in full), for which the activity (max response) was 1.86%.

Consider `Cc1ccc(C(=O)Nc2ccc(CN3CCN(C)CC3)c(C(F)(F)F)c2)cc1C#Cc1cnc2[nH]ncc2c1`, for which the Potency was 1.78 µM (active).

On to `O=C(NC(Cc1cc(=O)[nH]c2ccccc12)C(=O)O)c1ccc(Cl)cc1` (stereo not given), for which the activity (max response) was 7.09% and -3.01%.

Consider `CN1Cc2c(N)cccc2C(c2ccccc2)C1` (stereo not given), for which the activity (max response) is -0.946%.

For `Oc1ccc(C2CNCCc3c2cc(O)c(O)c3Cl)cc1` (stereo not given), the activity (max response) was 2.44% and 14.8%.

Regarding `O=C1NC(c2ccccc2)(c2ccccc2)C(=O)N1COP(=O)(O)O`, the activity (max response) was 10.4%.

`c1cncc(CN2CCC(n3ncc4c(N5CCOCC5)nc(-c5ccc6[nH]ccc6c5)nc43)CC2)c1`: the activity (max response) was -29.6%.

On to `O=C(N[C@H]1CCC[C@H](CO)C1)C1CCN(c2nc3cc(Cl)c(-c4ccc(Cl)cc4)cc3o2)CC1`, for which the activity (max response) was -10.9%.

Regarding `C=C[C@@]1(C)CC(=O)[C@]2(O)[C@@]3(C)[C@@H](O)CCC(C)(C)[C@@H]3[C@H](O)[C@H](OC(C)=O)[C@@]2(C)O1`, the activity (max response) is 4.29%.

As to `OC[C@@H](O)[C@@H](O)[C@H](O)[C@@H](O)CO`, the activity (max response) was 3.97%.

Consider `Cc1c(CN2CCN(S(C)(=O)=O)CC2)sc2c(N3CCOCC3)nc(-c3cnc(N)nc3)nc12`, for which the Potency was 0.891 µM (active).

In the case of `NC(=O)c1cc[n+](CC2=C(C(=O)[O-])N3C(=O)[C@@H](NC(=O)Cc4cccs4)[C@H]3SC2)cc1`, the activity (max response) was 11.8%.

`OC[C@H]1O[C@@H](n2cnc3c2NC=NC[C@H]3O)C[C@@H]1O`: the activity (max response) was 12.8%.

Take `CNC[C@H](O)c1ccc(O)c(O)c1`: the activity (max response) was -16.4% and -3.87%.

Regarding `CC(=O)Nc1c(I)cc(I)c(C(=O)O)c1I`, the activity (max response) was -1.35%.

In the case of `CCN(CC)CCNC(=O)c1ccc2nc(-c3ccccc3)c(-c3ccc(CN4CCC(n5c(=O)[nH]c6ccccc65)CC4)cc3)nc2c1`, the Potency was 6.31 µM (active).

On to `CSc1ccc(C(=O)/C=C/c2cc(C)c(OC(C)(C)C(=O)O)c(C)c2)cc1`, for which the Potency is 35.5 µM (active).

As to `COC(=O)N[C@H](C(=O)N[C@@H](Cc1ccccc1)[C@@H](O)CN(Cc1ccc(-c2ccccn2)cc1)NC(=O)[C@@H](NC(=O)OC)C(C)(C)C)C(C)(C)C`, the activity (max response) was -5.43%.

In the case of `Cc1ccccc1N=Nc1ccc(N=Nc2c(O)ccc3ccccc23)c(C)c1`, the activity (max response) is 15.2%.

On to `CN[C@H]1CC[C@@H](c2ccc(Cl)c(Cl)c2)c2ccccc21`, for which the Potency was 20.6 µM (active) and 28.2 µM (active).

On to `COc1ccc(S(=O)(=O)N2c3ccc(Cl)cc3[C@@](O)(c3ccccc3Cl)[C@H]2C(=O)N2CCC[C@@H]2C(N)=O)cc1OC`, for which the activity (max response) is -24.3%.

(Values after PubChem BioAssay (NCATS).)
